From PubChem BioAssay AID1578 (Sanford-Burnham Center for Chemical Genomics, 2009) come the findings set out here.

SMILES strings stand for the structures. “And” between values parts separate entries of the source, which are not always exact repeats. Equal values may be shown once. About 3,000 (1%) of roughly 290,000 compounds were called active. This is one part of a sample in which actives are shown more often than they occur. No stated cut-off is given here; in the data, active means inhibition mostly above about 36% (no sharp cut-off); inactive means mostly below about 34%.

This experiment in a line: NOD1 signaling inhibitors, primary screen, cell-based, luminescence, uHTS (AID 1578).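 Further: HEK-293T reporter cells stimulated with the NOD1 agonist gamma-tri-DAP.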 Conditions: NOD1-driven NF-kB luciferase reporter cells, at 4 µM, hits give high values.
Turning to `Cc1cc(C)cc(NC(=O)COc2ccc(C(=S)N3CCOCC3)cc2)c1`, the inhibition (usually the drop in the measured response relative to a control, in per cent) was -14.5% (inactive).
Turning to `Cc1cc(C)c(OCCCCn2cnc3ccccc3c2=O)c(C)c1`, the inhibition is 12.5% (inactive).
Then `COc1ccc(CCNc2oc(COc3ccccc3F)nc2C#N)cc1OC`, with 21.4% (inactive).
With `c1ccc(Nc2ccnc(Nc3ccccc3)n2)cc1`, the inhibition is 8.8% (inactive).
With `Cc1c(C(=O)NCCN2C(=O)S/C(=C\c3cccnc3)C2=O)cccc1[N+](=O)[O-]`, the inhibition is 1.5% (inactive).
Consider `CC(=O)C1=C(O)C(=O)N(CCc2ccccc2)C1c1ccccc1[N+](=O)[O-]` (configuration not stated), for which the inhibition is -12% (inactive).
Consider `c1ccc(-c2noc(-c3ccno3)n2)nc1`, for which the inhibition was -2.2% (inactive).
Turning to `COc1ccc(S(=O)(=O)Nc2cc(Sc3ncn[nH]3)c(O)c3ccccc23)cc1`, the inhibition is 93.1% (active).
With `CCCCCCN1C2=NCCN2c2ccccc21`, the inhibition is -24.5% (inactive).
Then `COc1ccc(C(=O)NCc2ccc(-c3nc4ccccc4s3)cc2)cc1OC`, with -86.1% (inactive); and `NCCN1C(=O)S/C(=C\c2ccc3c(c2)OCO3)C1=O`, with 27.3% (active); and `O=C(CCc1nc(-c2ccccc2)no1)NCc1ccco1`, with 11% (inactive).
`CC(Oc1ccccc1)c1ccnc2nc(/N=C/N(C)C)nn12` (configuration not stated): the inhibition was -24.9% (inactive).
For the compound `CCOC(=O)c1sc2ccccc2c1OC(=O)c1ccccc1`, the inhibition is 38.2% (inactive).
Under `COc1ccc(/C(C)=N/NC(=O)c2ccc(NS(=O)(=O)c3cccs3)cc2)cc1` stands -9.8% (inactive); under `Cc1ccc(NC(=O)c2sc3ccccc3c2Cl)nc1`, -21.7% (inactive).
On to `O=C(Nc1ccc(N2CCOCC2)cc1)c1cnccn1`, for which the inhibition was 52.9% (active).
Regarding `COc1ccc(CNc2ncnc3sccc23)cc1`, the inhibition was 41.7% (inactive).
In the case of `CC(=O)/C(=C/c1ccccc1)C(=O)Nc1ccccc1C`, the inhibition is 35.2% (inactive).
As to `CCCCN1CC(=O)N2Cc3[nH]c4ccccc4c3C[C@H]2C1=O`, the inhibition was -2.4% (inactive).
As to `CCOc1ccc(N2C(=O)CC(/C=C3/N(C)c4ccccc4C3(C)C)C2=O)cc1` (configuration not stated), the inhibition is -9.6% (inactive).
In the case of `CCOC(=O)c1ccccc1NC(=O)c1cn(-c2ccc(C)c(C)c2)c(=O)c2ccccc12`, the inhibition was 48% (inactive).
Then `O=C(NNC(=S)Nc1ccc(Cl)c(Cl)c1)c1cccc([N+](=O)[O-])c1`, with -11.1% (inactive); and `COc1cc(CNCCC2CCOC(C)(C)C2)ccc1O` (configuration not stated), with 12.4% (inactive).
Take `NNC(=O)c1csc(COc2cc(Cl)cc(Cl)c2)n1`: the inhibition was -9.6% (inactive).
Then `COc1cccc(-n2c(SCC#N)nnc2-c2cnccn2)c1`, with 5.2% (inactive); and `CCN1CCN(Cc2ccc(NC(=O)c3ccc(C)c(NC(=O)N4CCNC4=O)c3)cc2C(F)(F)F)CC1`, with -7.6% (inactive) and 18% (inactive); and `O=[N+]([O-])c1cc([N+](=O)[O-])c(Oc2c(Cl)cccc2Cl)cc1NN1CCCCC1`, with -4.9% (inactive).
Regarding `CCCOc1ccc(/C=N/Nc2ccccc2[N+](=O)[O-])c(O)c1`, the inhibition was 55.7% (inactive).
Under `Cc1ccc(CSC2=NCCN2S(=O)(=O)c2ccccc2)cc1` stands -6% (inactive).
Under `CC(C)C1Cc2c(sc3[nH]c(=S)n(Cc4ccccc4)c(=O)c23)CO1` (configuration not stated) stands 92.4% (active); under `O=C(Nc1ccc(NS(=O)(=O)c2ccccc2)cc1)c1cccnc1`, -23.8% (inactive); under `CCCCNc1ccc(C(CC(N)=O)NC(=O)Cc2ccc(Br)cc2)cc1[N+](=O)[O-]` (configuration not stated), -9.3% (inactive).
On to `COc1ccccc1CNCc1cccc(Oc2ccccc2)c1`, for which the inhibition is -7.9% (inactive).
As to `O=C(C1=C(O)C(=O)N(c2nccs2)C1c1ccccc1)c1cc2ccccc2o1` (configuration not stated), the inhibition is -8.9% (inactive).
In the case of `CCN1/C(=C/c2ccc3ccccc3[n+]2CCCS(=O)(=O)[O-])C=Cc2cc(C)ccc21`, the inhibition is -1.5% (inactive).
Turning to `O=c1cc(C(F)(F)F)[nH]c2c(OC(F)(F)F)cccc12`, the inhibition is 15.5% (inactive).
In the case of `COc1ccc2[nH]c3c(c2c1)CC(C)NC3=O` (configuration not stated), the inhibition was 87% (active).
Under `O=C(Nc1cccc([N+](=O)[O-])c1)Nc1cccc([N+](=O)[O-])c1` stands -8.2% (inactive).
As for `Fc1ccccc1CNc1ncnc2sccc12`, the inhibition is 25.2% (inactive).
Then `CCN(CC)c1ncnc2ccc(Br)cc12`, with 67.5% (active).
For `CC(C)COc1ccc(/C(O)=C2/C(=O)C(=O)N(CCN(C)C)C2c2ccncc2)cc1` (configuration not stated), the inhibition is -0.8% (inactive).
Regarding `Cc1cccc(N(C(=O)CNC(=O)c2ccco2)C(C(=O)NC2CCCC2)c2ccncc2)c1` (configuration not stated), the inhibition was -12.6% (inactive).
As for `CCOC(=O)C1=C(C)N=c2s/c(=C/c3ccccc3)c(=O)n2C1c1ccc(OC)c(OC)c1` (configuration not stated), the inhibition is -27.7% (inactive).
Take `CNCCCC1Sc2ccccc2Oc2ccccc21` (configuration not stated): the inhibition was -31.7% (inactive).
Under `CC(C)OC(=O)CSc1nc2c(cc1C#N)CCCCC2` stands 111% (active); under `Cc1ccc2sc(N(CCN(C)C)C(=O)c3ccc(S(=O)(=O)N4CC(C)OC(C)C4)cc3)nc2c1C` (configuration not stated), -6.4% (inactive).
For `Cc1cccc(/C=C2\CCC(=C3SCCCS3)C2=O)c1`, the inhibition was 21.6% (inactive).
Under `CC(C)C1OC2(C)OC(=N)C1(C#N)C(C#N)(C#N)C2c1ccccc1` (configuration not stated) stands 78.7% (active).
Consider `CCOC(=O)c1c(C)[nH]c(C(=O)OC/C(O)=C(\C#N)c2nc3ccccc3[nH]2)c1C`, for which the inhibition was -26.6% (inactive).
Under `Cc1[nH]n(C(N)=S)c(=O)c1N=Nc1ccc(Br)cc1` stands -21.9% (inactive).
As for `Cc1cc(N/N=C/c2cccc([N+](=O)[O-])c2)nc(-n2nc(C)cc2C)n1`, the inhibition is -14.5% (inactive).
As for `CCN1CCN(C(c2cccs2)C(C)NC(=O)C(=O)N2CCCCC2)CC1` (configuration not stated), the inhibition was -23.8% (inactive).
Turning to `O=C(CSc1nc2c(cnn2-c2ccc(F)cc2)c(=O)[nH]1)N1CCCc2ccccc21`, the inhibition is 4.3% (inactive).
Under `CCC(=O)N1N=C(c2cccs2)CC1c1ccc(C)cc1` (configuration not stated) stands 1.5% (inactive); under `Cc1ccc(NC(=O)CCOc2ccccc2)cc1`, -12.7% (inactive).
As for `COc1ccc(-c2csc(Nc3ccc(O)cc3)n2)cc1`, the inhibition is 56.7% (active).
Consider `CCOCCOC(=O)Cn1cnc2scc(-c3ccc(C)cc3)c2c1=O`, for which the inhibition was -15.2% (inactive).
As to `CCOc1cccc(CNc2ccc(O)cc2)c1OCc1ccc(Cl)cc1Cl`, the inhibition was 7.6% (inactive).
Then `Cc1ccccc1N1C(=O)CC(c2c[nH]c3ccccc23)C1=O` (configuration not stated), with -3.6% (inactive); and `CCNc1nc(NC(C)C)nc(Oc2ccc(OCCOc3ccc(C)cc3)nn2)n1`, with -39.7% (inactive); and `N#C/C(=C(/O)CN1CCOCC1)c1nc(-c2ccccc2)cs1`, with -15.4% (inactive).
In the case of `O=C(NCC1CCCO1)c1ccc(/C=N/O)nc1` (configuration not stated), the inhibition is -26.9% (inactive).
With `N#CCCN(C(=O)CCl)c1cccc(Cl)c1`, the inhibition was 58% (active).
As to `O=C(Nc1cccc([N+](=O)[O-])c1)c1cc2ccccc2cc1O`, the inhibition is 17.3% (inactive).
For `CCNC(=S)N(CCc1c(C)[nH]c2ccc(Cl)cc12)Cc1cccnc1`, the inhibition is 11.3% (inactive).
Take `CCn1nc(C(=O)OCC(=O)c2cc(C)n(Cc3cccs3)c2C)c2ccccc2c1=O`: the inhibition was -15% (inactive).
Under `Cc1ccc(NC(=O)N(Cc2nc3ccccc3c(=O)[nH]2)Cc2cccs2)cc1` stands -2.2% (inactive); under `CCCCCn1ccc(=N)cc1`, 13.1% (inactive).
Take `COC(=O)c1scc(C)c1NC(=O)c1ccc(Cl)cc1`: the inhibition is -13.3% (inactive).
Take `CCOc1ccc(/C=N/NC(=O)c2ccc(CSc3nc4ccccc4[nH]3)cc2)cc1`: the inhibition is 66.9% (active).
With `S=c1nc(NCCc2ccccc2Cl)c2ccccc2[nH]1`, the inhibition was -4% (inactive).
Turning to `CCOC(=O)C1=C(SCC)c2cc3c(n2C1=O)CCCC3`, the inhibition was -36.8% (inactive).
With `O=C(NCc1ccccc1OC(F)(F)F)C1CCC(=O)N(Cc2ccccn2)C1` (configuration not stated), the inhibition is -8% (inactive).
For the compound `CSc1ccccc1C(=O)Nc1nc2ccccc2[nH]1`, the inhibition was -46.1% (inactive).
For the compound `COCCNC(=S)N/N=C/c1ccccc1C(=O)O`, the inhibition is -17.1% (inactive).
As to `C[C@@H]1NC(=O)[C@H](CCC(=O)O)NC(=O)c2cc([N+](=O)[O-])cc(F)c2NCCC[C@@H](C(N)=O)NC1=O`, the inhibition is -18.8% (inactive).
Under `COC(=O)c1ccccc1NC(=O)CN1CCN(Cc2ccccc2)CC1` stands 1.4% (inactive).
Turning to `COc1cc(/C=N/O)ccc1OCc1ccc(C(=O)O)cc1`, the inhibition is 100% (active).
Take `COc1ccccc1-c1cc(C(=O)Nc2ccccc2SC)no1`: the inhibition was -10% (inactive).
As for `COc1cccc(CNCc2ccc(OC)cc2OC)c1`, the inhibition is 3.1% (inactive).
For the compound `O=C(NCc1ccco1)C(c1ccccc1F)N(CC1CCCO1)C(=O)Cn1nnc2ccccc21` (configuration not stated), the inhibition was -7% (inactive).
Then `COc1ccccc1C(=O)N1CCN(c2cccc(Cl)c2)CC1`, with 33.8% (inactive).
Take `Nc1nc(-c2ccccc2)c(N=Nc2cccnc2)s1`: the inhibition was 69.6% (active).
Then `COc1ccc(OC)c(NC(=O)Cc2c(C(=O)O)n(C)c3ccccc23)c1`, with -25.2% (inactive); and `Cc1ccc(NC(=O)Cn2c(=O)cnc3ccccc32)cc1S(=O)(=O)N(C)C`, with -22.2% (inactive).
For the compound `CCC(=O)Nc1cc(ON=C(C)C)cc([N+](=O)[O-])c1`, the inhibition was -24.6% (inactive).
Regarding `Cc1ccc(O)c(C=Nc2cc(C)ccc2O)c1`, the inhibition was -25.5% (inactive).
For the compound `CN(C)c1ccc(Nc2nc(N)c3ccccc3n2)cc1`, the inhibition is 73.8% (active).
Under `O=C(Nc1ccc(F)cc1)c1nc[nH]c1C(=O)Nc1ccc([N+](=O)[O-])cc1` stands 45% (inactive).
Consider `CCOC(=O)c1ccccc1NC(=O)c1cn(-c2ccc(OC)cc2)c(=O)c2ccccc12`, for which the inhibition was 73.4% (active).
Take `O=C(Cc1ccc(Cl)cc1Cl)Nc1cccc(S(=O)(=O)Nc2ccccc2F)c1`: the inhibition is -7.5% (inactive).
